Sm TGR inh – qHTS Assay for the Inhibitors of Schistosoma Mansoni Peroxiredoxins; Schistosoma mansoni thioredoxin glutathione reductase (TGR), Q962Y6; purified TGR, DTNB reduction, TNB absorbance 405 nm; Potency, µM (titrated, usually from 114 µM), for the others: at the highest dose activity change, negative = inhibition, most hits filed as inhibitors; actives 3% (n = 360,000); further: nearly all actives have a fitted effect of over 60% in size
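TGR 20 nM + NADPH 100 uM (dispensed conc.), cpd preinc 15 min RT; start with NADPH (500 uM addition) then DTNB (15 mM addition). Kinetic TNB absorbance, 405 nm filter. Four-parameter Hill fit across titration.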
LmPK inhibitor – qHTS Assay for Inhibitors of Leishmania Mexicana Pyruvate Kinase (LmPK). purified LmPK, Kinase-Glo ATP luminescence, 1 h. actives 0.37% (n = 290,000). AID 1721, 2009. Potency, µM (doses to about 57.5 µM), for inactives: top-dose activity change, negative = inhibition, actives largely listed as inhibitors. Q27686
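Screened at intermediate enzyme activity to detect both inhibitors and activators: LmPK at 0.1 nM, with a 0.5 nM enzyme column as activation reference. PEP 0.5 mM, ADP 0.1 mM; ATP detected by luminescence after 1 h.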
FBPA Giardia inh – qHTS Assay for Inhibitors of Fructose-1,6-bisphosphate Aldolase from Giardia Lamblia; A8B2U2; purified Giardia FBPA; Potency, µM (doses to about 59.6 µM), inactives show at the top dose activity, negative = inhibition, hits mostly inhibitors; actives 0.71% (n = 290,000); further: nearly all actives have a fitted effect of over 55% in size
Target sequence (A8B2U2 whole entry, looked up): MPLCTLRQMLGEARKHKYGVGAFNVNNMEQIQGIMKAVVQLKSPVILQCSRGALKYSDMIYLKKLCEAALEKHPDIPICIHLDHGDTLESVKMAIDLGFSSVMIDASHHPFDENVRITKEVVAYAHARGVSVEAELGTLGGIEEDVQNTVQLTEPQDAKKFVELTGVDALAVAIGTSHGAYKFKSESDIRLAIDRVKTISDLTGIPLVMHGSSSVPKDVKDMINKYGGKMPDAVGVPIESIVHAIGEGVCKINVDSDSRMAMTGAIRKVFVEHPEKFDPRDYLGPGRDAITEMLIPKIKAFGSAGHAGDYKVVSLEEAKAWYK
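Giardia FBPA (40 nM reagent) was preincubated 10 min at RT with compound (up to 57.5 uM final), then substrate plus GAPDH/TPI/NAD/arsenate coupling system with diaphorase/resazurin was added; resorufin fluorescence (525/598 nm) was read after 20 min.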
TbPYK inhibitor – qHTS of Trypanosoma Brucei Inhibitors. TbPYK enzyme, Kinase-Glo Plus ATP luminescence, 45 min. Potency, µM (doses to about 76.8 µM), for inactives: at the top dose activity, negative = inhibition, actives largely listed as inhibitors. actives 0.12% (n = 410,000); further: nearly all actives have a fitted effect of over 50% in size
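In this concentration-response screen, enzyme-free wells defined baseline while DMSO plates tracked drift. Each reaction combined TbPYK, substrate, compound and 130 uM ADP for 45 min at room temperature. Kinase-Glo Plus luminescence gave the signal.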
RE007 growth inh – qHTS Assay for Inhibitors of the HIV-1 protein Vpr; S. pombe RE007 Vpr strain, BacTiter-Glo ATP luminescence, 24 h; Potency, µM (titrated, usually from 92.2 µM), for inactives: top-dose activity change, negative = less growth, most hits filed as inhibitors; actives 0.21% (n = 360,000); active means well fitted falling curve with a large enough effect; inconclusive means small, poorly fitted or top-dose-only effect; inactive means no such curve, though single readings can be large or run the other way; further: nearly all actives have a fitted effect of over 50% in size
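Fission yeast strain RE007, carrying one chromosomally integrated HIV-1 vpr copy, was seeded at OD 0.01 in PMG+AL medium with 23 nL pinned compound. After 24 h at 30 °C and 99% humidity, viability was read by BacTiter-Glo luminescence.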
Starred values were filed as active, the others as inactive; ? = inconclusive; / = no result given. The list is not random: actives were taken first. Their share in the collection is about 3.3%. Unless noted, the call rests on the fitted dose curve; in most records, active means well fitted curve in the direction sought with a large enough effect; inconclusive means small, poorly fitted or top-dose-only effect, or another doubt; inactive means no such curve, though single readings can be large; an effect the other way counts as inactive or inconclusive. On the % scale 0 is the no-effect control and ±100 the full control effect; potency means the concentration at half of the fitted maximal effect.

SMILES	Sm TGR inh	LmPK inhibitor	FBPA Giardia inh	TbPYK inhibitor	RE007 growth inh
Cc1c(-c2ccc(Cl)cc2)[n+](=O)c(-c2ccccc2)cn1[O-]	50µM*	-2%	0%	0%	0%
CCOC(=O)c1ccc(S(=O)(=O)N2CCN(Cc3cc4c(cc3O)OCO4)CC2)cc1	0.35µM*	/	/	4%	-5%
Cc1ccc2cc(CN(CCCN3CCOCC3)C(c3nnnn3Cc3ccco3)C(C)C)c(=O)[nH]c2c1C (stereo unspecified)	/	/	/	-13%	4%
COc1ccc(NC(=O)/C(Cl)=C(/Cl)S(=O)(=O)Cc2ccccc2)cn1	10µM*	-2%	-1%	-4%	?
Cc1cccc(C2=NCC(=O)N(CC(=O)NCc3ccco3)c3sc4c(c32)CCCC4)c1	18µM*	0%	-2%	4%	-11%
O=C(c1ccc(Cl)cc1)N1CCn2c1nc1ccccc12	7%	-2%	0%	-21%	-2%
CCOC(=O)CSc1nnc(NCC(=O)OC)c(=O)[nH]1	16µM*	9%	-1%	-19%	-5%
CCOc1ccc(C(=O)CCC(=O)N2CCC(C(=O)OC)CC2)cc1	-9%	-6%	5%	6%	3%
CCc1nnc(NC(=O)c2nc(S(=O)(=O)Cc3ccccc3)ncc2Cl)s1	32µM*	-9%	/	-8%	10%
Cc1ccccc1NC(=O)Cc1nc(COC(=O)c2ccc(S(C)(=O)=O)c([N+](=O)[O-])c2)cs1	2.8µM*	/	/	7%	9%
Cc1ccccc1OCC(=O)N(Cc1ccco1)c1c(N)n(Cc2ccccc2)c(=O)[nH]c1=O	45µM*	/	/	0%	-16%
Cc1cccc(CSc2nnc3c(n2)[nH]c2ccccc23)c1	5%	8%	6%	1%	-1%
O=C(CSc1ccc(Br)cc1)NCC(c1cccs1)N1CCOCC1 (stereo unspecified)	3%	/	/	2%	-19%
CCN1CCN(C(=O)C(C)Nc2cc(Cl)c(OC)cc2OC)CC1 (stereo unspecified)	20µM*	1%	?	-2%	-5%
C[C@H](O)C#Cc1ccc2c(c1)O[C@@H](CN(C)C(=O)c1ccncc1)[C@@H](C)CN([C@H](C)CO)S2(=O)=O	/	/	/	-8%	3%
Fc1ccc(C(Nc2ccccn2)c2c[nH]c3ccccc23)cc1 (stereo unspecified)	2.8µM*	-7%	0%	32%	-24%
COc1ccc2nc(NC3=NCCC3)sc2c1	12%	-9%	1%	2%	-27%
Cc1nn(CC(=O)Nc2ccc3c(c2)nc2n3CCOC2)c(=O)c2ccccc12	6%	-1%	0%	12%	12%
COc1ccc(N(C)C(=S)Nc2ccc3nc(C)c(C)nc3c2)cc1	56µM*	-4%	?	-24%	-1%
O=S(=O)(Nc1cc(F)ccc1F)c1cccc2nsnc12	-12%	2%	-12%	5%	-6%
COc1ccc(C)c2sc(NC(=O)CCS(=O)(=O)c3ccccc3)nc12	5µM*	-2%	3%	-6%	9%
CC(=O)OC1C[C@]2(C)C(C(C)=O)CCC2C2CCC3=CC(=O)CC[C@@]3(C)C12 (stereo partly specified)	/	/	8%	/	/
Cc1ccccc1NC(=O)CCN1C(=O)c2ccccc2Sc2ncccc21	-35%	/	/	1%	/
CC1=C(c2ccc(C)c(C)c2)S(=O)(=O)N=C1N1CCC(C(=O)NCc2ccc(C)o2)CC1	-18%	/	/	-12%	/
COc1ccc(-c2nn(C)c3sc(C(=O)N4CCN(c5cc(Cl)ccc5C)CC4)cc23)cc1OC	-1%	/	/	-8%	/

High-throughput results from PubChem BioAssay.
